BAZ2B block: inhibitors of human BAZ2B bromodomain; Q9UIF8; AlphaScreen BAZ2B-H3K14Ac peptide displacement; Potency, µM (titrated, usually from 114 µM), for inactives: top-dose activity change, negative = inhibition, hits mostly inhibitors; hit rate 4.4% among 360,000; AID 504333; also: % is scaled to controls: 0 for no effect and ±100 for the full control effect; nearly all actives have a fitted effect of over 60% in size
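Inhibition is scored as reduced AlphaScreen emission. The BAZ2B/b-H3(5-23)K14Ac complex (50 nM each) in PBS pH 7.4, 0.01% Tween-20 meets compound (up to 110 uM) for 30 min at RT before bead addition.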
Sfp inh: inhibitors of Bacillus subtilis Sfp phosphopantetheinyl transferase | hit rate 3.5% among 310,000 | Potency, µM, for inactives: largest response in the series, negative = inhibition, actives largely listed as inhibitors | AID 1490 | Q9F4F7 | Biochemical Sfp PPTase activity, qHTS;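 also: the enzyme is Sfp with the accession as filed and its product quenches rhodamine fluorescence; 0% = enzyme reaction without inhibitor and -100% = no enzyme wells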
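Reaction rates are the 30-min fluorescence difference (ex 525, em 598 nm) in wells containing 15 nM Sfp, 5 uM rhodamine-CoA and 12.5 uM BHQ-2-YbbR at pH 7.6 with 10 mM MgCl2.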
HP1b chromo inh: inhibitors of HP1-beta chromodomain binding to methylated histone tails. P83916. AID 540317. hit rate 0.56% among 390,000. AlphaScreen HP1-beta / biotin-H3K9me3 peptide binding. Potency, µM (top dose mostly 114 µM), without a hit: top-dose activity change, negative = inhibition, most hits filed as inhibitors; also: nearly all actives have a fitted effect of over 70% in size
Target sequence (P83916 whole entry, looked up): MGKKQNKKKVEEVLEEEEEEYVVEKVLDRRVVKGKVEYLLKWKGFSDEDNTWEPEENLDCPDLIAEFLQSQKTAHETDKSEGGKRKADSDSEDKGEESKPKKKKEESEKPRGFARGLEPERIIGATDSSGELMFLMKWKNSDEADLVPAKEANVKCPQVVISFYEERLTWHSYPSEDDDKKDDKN
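AlphaScreen: HP1-beta (50 nM) preformed 30 min with biotin-H3(1-18)K9me3 peptide (50 nM) in PBS pH 7.4, 0.01% Tween-20. Compound added for 30 min at RT, then streptavidin donor/nickel chelate acceptor beads (10 ug/mL) for 30 min.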
PLK1 PBD block: inhibitors of human PLK1 polo-box domain binding; AID 720504; P53350; Potency, µM, for inactives: max response, negative = inhibition, most hits filed as inhibitors; Plk1 PBD binding of FITC phosphopeptide, fluorescence polarization; hit rate 2.8% among 360,000; also: series mostly up to about 57 µM; % is scaled to controls: 0 for no effect and ±100 for the full control effect; nearly all actives have a fitted effect of over 65% in size
G9a block: G9a (human) methyltransferase inhibition. G9a H3K9 monomethylation, AlphaScreen, 2 h. Potency, µM (doses to about 102 µM), for inactives: top-dose activity, negative = inhibition, hits mostly inhibitors. hit rate 8.8% among 350,000; also: % is scaled to controls: 0 for no effect and ±100 for the full control effect; nearly all actives have a fitted effect of over 75% in size
Target sequence (Q96KQ7 913-1193 limits assumed): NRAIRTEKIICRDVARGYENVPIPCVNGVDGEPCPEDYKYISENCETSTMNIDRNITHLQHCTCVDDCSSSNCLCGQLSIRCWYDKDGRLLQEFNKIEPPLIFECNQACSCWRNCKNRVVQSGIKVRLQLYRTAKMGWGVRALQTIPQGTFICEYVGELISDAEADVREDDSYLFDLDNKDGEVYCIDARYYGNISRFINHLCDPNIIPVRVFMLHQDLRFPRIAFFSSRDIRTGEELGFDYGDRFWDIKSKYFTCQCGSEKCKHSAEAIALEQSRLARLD
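Signal arises when biotinylated H3K9 peptide, once monomethylated, bridges streptavidin donor and antibody-captured acceptor beads. Enzyme at 20 nM was preincubated 15 min with test compounds; peptide 500 nM and SAM 20 uM then reacted for 2 h.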
JMJD2A Tudor: blocks the human JMJD2A Tudor domain; O75164; AlphaScreen JMJD2A-Tudor / H3K4me3 peptide binding; Potency, µM (titrated, usually from 114 µM), for inactives: at the top dose activity change, negative = inhibition, most hits filed as inhibitors; hit rate 4.4% among 390,000; AID 504339; also: % is scaled to controls: 0 for no effect and ±100 for the full control effect; nearly all actives have a fitted effect of over 50% in size
Numbers without * were called inactive; ? = inconclusive; · = no result given; [ ] = dose if it differs, or a comment. The list is not random: actives were taken first. Their share in the collection is about 12%. Calls follow the shape of the dose curve; as a rule, active = well fitted curve in the direction sought with a large enough effect; inconclusive = small, poorly fitted or top-dose-only effect, or another doubt; inactive = no such curve, though single readings can be large; an effect the other way counts as inactive or inconclusive. Potency is read from the fitted curve at half-maximal effect.

SMILES	BAZ2B block	Sfp inh	HP1b chromo inh	PLK1 PBD block	G9a block	JMJD2A Tudor
CCOC(=O)c1c(-c2ccccc2)csc1NC(=O)COc1ccc2c(C)cc(=O)oc2c1	10%	7%	?	27µM*	-8%[59 µM]	-25%[57.1 µM]
COc1cccc(NC(=O)COC(=O)c2ccc(S(=O)(=O)NCc3ccco3)cc2)c1	?	7%	-28%	-21%	-4%[12.7 µM]	35µM*
C[N+]1(CCOc2ccc([N+](=O)[O-])cc2)CCOCC1	?	-5%	?	?	?	56µM*
Cc1ccc(NC(=O)CCc2c(C)nn(-c3ccc(N4CCOCC4)nn3)c2C)cc1	-5%[57.1 µM]	12%	32%	-14%	16%	-12%
Cc1cc(OCCN2CCOCC2)ccc1Cl	?	-2%	?	-10%	10µM*	-100%
O=[N+]([O-])c1ccc(NC(=S)NCCc2ccc(F)cc2)cc1	79µM*	?	-35%	?	?	?
C#CCOCCOCCOCCNc1nc(N2CCN(C(=O)CCCCCCCCCCNC(=O)[C@H]([C@@H](C)CC)n3cc(CCCCCN)nn3)CC2)nc(N2CCN(C(=O)CCCCCCCCCCNC(=O)[C@H]([C@@H](C)CC)n3cc(CCCCN=C(N)N)nn3)CC2)n1	56µM*	·	·	·	14%[2.33 µM]	·
O=C(Nc1ccccc1C(F)(F)F)c1cnccn1	-10%	1%	34%	-13%	-118%	-2%
CN(CCc1ccccn1)C1CC(=O)N(c2ccc(Cl)cc2)C1=O (stereo unspecified)	-4%	-17%	48%	-11%	5µM*	-22%
O=C(N/N=C/c1ccccc1Br)c1cccc(S(=O)(=O)N2CCOCC2)c1	4%	·	36%	0%	-14%[12.7 µM]	-20%
CCC(CC)c1nnc(NC(=O)c2cc(C(=O)OC)cc([N+](=O)[O-])c2)s1	-31%	45µM*	-9%	9.5µM*	8.9µM*	-22%
COc1cc(CNc2ccc3[nH]c(=O)[nH]c3c2)cc(Cl)c1OCc1ccccc1F	-16%	·	3%	·	-28%[59 µM]	-28%
Cc1ccc(N2C(=O)c3ccccc3C2C(=O)c2ccc(O)cc2O)cc1 (stereo unspecified)	28µM*	?	-8%	-8%	?	79µM*
COc1ccc(-c2nc(CN3CCC(C(=O)NCC4CCCO4)CC3)c(C)o2)cc1OC (stereo unspecified)	-4%	15%	2%	21µM*	19%	-23%
OC(CNCc1ccccc1)COCc1ccc(Cl)cc1 (stereo unspecified)	50µM*	-19%	35%	-8%	10µM*	-17%[57.1 µM]
c1ccc(Cn2c(CN3CCCC3)nc3ccccc32)cc1	-27%[57.1 µM]	20%	35%	-2%	-2%	-33%
Cc1cc(NC(=O)C2CC2)ncc1NC(=O)c1ccccn1	79µM*	?	-10%	27µM*	?	-27%
Cc1ccsc1/C=N/n1cnnc1	-3%	17%	20%	-9%	20%[59 µM]	0%
Fc1ccc(Nc2c3c(nc4nncn24)CCC3)cc1	0%	·	26%	·	?	-10%
Cc1[nH]c2ccccc2c1/C=N/NC(N)=S	-34%	-5%	1%	-9%	-26%[59 µM]	-25%
CCCCNC(=O)NNc1nc(Cl)cc(C)c1C#N	-5%	-27%	36%	4%	32µM*	7%
CC1(C)c2ccccc2N2CCC(=O)NC21/C=C/c1ccco1 (stereo unspecified)	?	40µM*	7%	-1%	40µM*	-18%
CCOc1c(Cl)cc(CNc2ccc(S(N)(=O)=O)cc2)cc1OC	-39%	13%	9%	-10%	-15%[59 µM]	-3%
CCN(CC(=O)NC(=O)NCc1ccccc1)Cc1ccccc1	5%	4%	38%	2%	·	7%
CCOc1ccc(CN(C)C(=O)c2ccc(S(=O)(=O)N(C)c3ccccc3OC)cc2)cc1	6%	·	36%	-13%	0%[12.7 µM]	-16%
Cc1ccc(NC(=O)c2cccc(NC(=O)N3CCSc4ncccc43)c2)cc1F	-2%	·	51%	·	2%[59 µM]	2%

Assay outcomes (PubChem)
